# Measurements as given in ChEMBL document CHEMBL3988442, “University of Dundee, Small-Polar-MMV Screening Library” (2021).
# Out of some 69,000 compounds screened, about 1,000 (1.4%) showed an effect of 50% or more. What follows is part of a selection rich in strong results, with near analogues and random picks from the rest.
# Test system: Leishmania donovani
# Experiment: Leishmania intramacrophage assay
# Assay type: functional, organism-based
# Set-up: scale not given: in the data most compounds retested in dose-response had high values
compound,measurement,setting,value
O=C(O)C(F)(F)F.O=C1COC2(CCN(S(=O)(=O)C3CC3)CC2)CN1c1cccnc1,Percent Effect,"30.3 µM, […]",-7.696%
COc1ccc(C)nc1NC(=O)Cc1c(C)nn(C)c1C,Percent Effect,"30.3 µM, […]",1.753%
CC(C)NC(=O)c1ccc2nnc(C3CCN(S(C)(=O)=O)C3)n2c1 (stereo not drawn),Percent Effect,"30.3 µM, […]",33.79%
CC(Cn1cncn1)NC(=O)N1CC2(CCCC2)c2ccccc21 (stereo not drawn),Percent Effect,"30.3 µM, […]",3.028%
COc1ccc(C2CCCN2C(=O)NCCNc2ncccn2)cc1 (stereo not drawn),Percent Effect,"30 µM, 30.03 µM",9.2%
COc1ccc(C2CCCN2C(=O)NCCCn2cccn2)cc1 (stereo not drawn),Percent Effect,"30.3 µM, […]",9.048%
COc1ccc(C2CCCN2C(=O)NCCNc2ccccn2)cc1 (stereo not drawn),Percent Effect,"30.3 µM, […]",69.63%
CC(=O)c1cccc(-n2nc(C(C)=O)c(C(C)=O)c2C)c1,Percent Effect,"30.3 µM, […]",-0.2536%
COC[C@@]12CC[C@@H](N3CCOCC3)C[C@H]1CCN(c1ncccc1F)C2,Percent Effect,"30.3 µM, […]",25.63%
COC[C@@]12CC[C@@H](N3CCOCC3)C[C@H]1CCN(c1ncccc1Cl)C2,Percent Effect,"30 µM, 30.03 µM",52.08%
COC[C@@]12CC[C@@H](N3CCOCC3)C[C@H]1CCN(c1ncccc1C)C2,Percent Effect,"30.3 µM, […]",25.83%
CC(c1nccs1)N(C)C(=O)c1cc(CN(C)Cc2ccccc2)on1 (stereo not drawn),Percent Effect,"30.3 µM, […]",13.49%
Cc1cnn(CC2CCCN2C(=O)c2cc(Cl)ccc2F)c1 (stereo not drawn),Percent Effect,"30 µM, 30.03 µM",-5.128%
Nc1ncc2c(n1)CN(C1CCCC1)C2=O,Percent Effect,"30 µM, 30.03 µM",22.17%
CN1CCC(N2Cc3nc(N)ncc3C2=O)CC1,Percent Effect,"30.3 µM, […]",54.63%
CC1CCC(N2Cc3nc(N)ncc3C2=O)CC1 (stereo not drawn),Percent Effect,"30.3 µM, […]",-33.84%
CCC1=NN2C(=N)/C(=C\c3cccn3-c3ccc(Cl)cc3)C(=O)N=C2S1,Percent Effect,"30.3 µM, […]",-2.316%
CCN1C(=O)CC[C@@H]2[C@H]1CCN2S(=O)(=O)Cc1ccc(C)cc1,Percent Effect,"30.3 µM, […]",17.88%
Cl.Fc1cccc(F)c1Cn1c(C2CCNCC2)cc2cccnc21,Percent Effect,"30.3 µM, […]",57.89%
Cl.Fc1ccccc1Cn1c(C2CCNCC2)cc2cccnc21,Percent Effect,"30.3 µM, […]",43.21%
Cl.Fc1cccc(F)c1Cn1c(C2CCCNC2)cc2cccnc21 (stereo not drawn),Percent Effect,"30.3 µM, […]",-15.48%
Cc1nc(Nc2ncccn2)cc(C2CCN(CC(C)C)C2)n1 (stereo not drawn),Percent Effect,"30.3 µM, […]",2.022%
CN1CSC[C@H]1C(=O)N1CCN(Cc2cccc(F)c2)CC1,Percent Effect,"30.3 µM, […]",4.358%
COc1ccccc1OCCCN(C)c1cc(C)nc(N)n1,Percent Effect,"30.3 µM, […]",16.27%
Cc1cc(N(C)CCCn2cccn2)nc(N)n1,Percent Effect,"30.3 µM, […]",27.03%
CN(Cc1nnnn1C1CC1)CC1COc2ccccc2O1 (stereo not drawn),Percent Effect,"30.3 µM, […]",4.21%
CN(CC1COc2ccccc2O1)C(=O)C1=NN(C)C(=O)CC1 (stereo not drawn),Percent Effect,"30.3 µM, […]",18.48%
Cc1cc(N(C)CC2COc3ccccc3O2)nc(C)n1 (stereo not drawn),Percent Effect,"30.3 µM, […]",59.02%
CN(Cc1nc(CC2CC2)no1)CC1COc2ccccc2O1 (stereo not drawn),Percent Effect,"30.3 µM, […]",-8.353%
CCN1CC(CN(C)c2cc(C)nc(N)n2)Oc2ccccc21 (stereo not drawn),Percent Effect,"30.3 µM, […]",84.12%
Cc1cc(N(C)CC2COc3ccccc3O2)nc(N)n1 (stereo not drawn),Percent Effect,"30.3 µM, […]",51.06%
Cc1csc(CN2CC(CO)Oc3ccccc32)n1 (stereo not drawn),Percent Effect,"30.3 µM, […]",-4.409%
COc1ccccc1CNC(=O)N1CCCC(NS(C)(=O)=O)C1 (stereo not drawn),Percent Effect,"30 µM, 30.03 µM",-10.5%
Br.O=C(O)c1csc(NCCc2ccccc2)n1,Percent Effect,"30.3 µM, […]",-6.16%
CC(C)n1cnnc1CNC(=O)c1cnn(-c2ccccc2)c1,Percent Effect,"30.3 µM, […]",5.112%
Cc1cc(NC(=O)CN2CCOC(CN(C)C)C2)n(C)n1 (stereo not drawn),Percent Effect,"30.3 µM, […]",9.756%
Cc1nn(C)c(C)c1NC(=O)CN1CCOC(CN(C)C)C1 (stereo not drawn),Percent Effect,"30.3 µM, […]",51.92%
Cc1nn(C)c(C)c1NC(=O)CN1CCOC(Cn2cccn2)C1 (stereo not drawn),Percent Effect,"30.3 µM, […]",7.584%
CCC[C@@H]1CN(c2cncc(C(=O)N3CCOCC3)n2)C[C@H]1N(C)C,Percent Effect,"30.3 µM, […]",5.453%
FC(F)(F)CCc1ccnc(N2CCN(CCc3ccncc3)CC2)n1,Percent Effect,"30.3 µM, […]",-20.06%
NC(=O)c1cccc(CCNCc2cnc(-c3cccs3)s2)c1,Percent Effect,"30.3 µM, […]",8.667%
Cc1nn(C)c2ncnc(N3CCC(O)(CN4CCCC4)CC3)c12,Percent Effect,"30.3 µM, […]",8.338%
CC[C@@H](C)[C@H](NC(=O)CCn1cc(C(C)=O)c2ccccc21)C(=O)O,Percent Effect,"30.3 µM, […]",56.09%
CC(=O)c1cn(CCC(=O)N[C@H](C(=O)O)C(C)C)c2ccccc12,Percent Effect,"30 µM, 30.03 µM",8.027%
CC(=O)c1cn(CCC(=O)N[C@@H](CC(C)C)C(=O)O)c2ccccc12,Percent Effect,"30.3 µM, […]",32.27%
CCC1=N[C@@]2(CC[C@@H]3CN(CC4CC4)C[C@@H]32)C(=O)N1C.O=C(O)C(F)(F)F,Percent Effect,"30 µM, 30.03 µM",21.68%
CN(C1CCCN(c2ccccn2)C1)S(C)(=O)=O (stereo not drawn),Percent Effect,"30.3 µM, […]",25.41%
CN1CCCC(N(C)S(=O)(=O)c2cccc3ncccc23)C1 (stereo not drawn),Percent Effect,"30.3 µM, […]",59.16%
Cc1ccc2cccc(S(=O)(=O)N(C)C3CCCN(C)C3)c2n1 (stereo not drawn),Percent Effect,"30.3 µM, […]",25.11%
O=C(CNc1cc(-n2cnnn2)ccc1F)NCc1ccccc1,Percent Effect,"30.3 µM, […]",43.45%
CCOc1ccccc1CCN1Cc2ncccc2C1=O,Percent Effect,"30.3 µM, […]",-1.003%
Cc1nn(C)c(Cl)c1C1CCCN1c1ncnc2sccc12 (stereo not drawn),Percent Effect,"30 µM, 30.03 µM",51.25%
Cc1nn(C)c(C)c1C1CCCN1c1ncnc2sccc12 (stereo not drawn),Percent Effect,"30.3 µM, […]",33.23%
COc1c(C2CCCN2c2ncnc3sccc23)c(C)nn1C (stereo not drawn),Percent Effect,"30.3 µM, […]",26.6%
CC(=O)C(Cc1ccccc1)NC(=O)CSc1nccn1C1CC1 (stereo not drawn),Percent Effect,"30.3 µM, […]",7.269%
Cc1noc(C)c1CN1CCC2(CCN(Cc3cccc(F)c3)CC2)C1.O=C(O)C(F)(F)F.O=C(O)C(F)(F)F,Percent Effect,"30.3 µM, […]",59.23%
Cc1noc(C)c1CN1CCN(CC2CC2)c2ncccc2C1.O=C(O)C(F)(F)F.O=C(O)C(F)(F)F,Percent Effect,"30 µM, 30.03 µM",23.02%
Cc1noc(C)c1CN1CCN(Cc2cccnc2)c2ncccc2C1.O=C(O)C(F)(F)F.O=C(O)C(F)(F)F.O=C(O)C(F)(F)F,Percent Effect,"30.3 µM, […]",57.48%
CC(=O)N1CCC2(CCN(Cc3cccc(F)c3)CC2)CC1.O=C(O)C(F)(F)F,Percent Effect,"30.3 µM, […]",20%
Cc1noc(C)c1CN1CCO[C@H]2CN(C(=O)C3CCOCC3)C[C@H]21.O=C(O)C(F)(F)F,Percent Effect,"30.3 µM, […]",32.17%
Cc1noc(C)c1CN1CCO[C@H]2CN(Cc3ccc(F)cc3)C[C@H]21.O=C(O)C(F)(F)F.O=C(O)C(F)(F)F,Percent Effect,"30.3 µM, […]",23.07%
CCC(=O)N1CCC2(CCN(Cc3cccc(F)c3)CC2)CC1.O=C(O)C(F)(F)F,Percent Effect,"30.3 µM, […]",2.147%
Cc1noc(C)c1CN1CCO[C@H]2CN(Cc3cccc(F)c3)C[C@H]21.O=C(O)C(F)(F)F.O=C(O)C(F)(F)F,Percent Effect,"30.3 µM, […]",56.73%
Cc1noc(C)c1CN1CCN(Cc2ccncc2)c2ncccc2C1.O=C(O)C(F)(F)F.O=C(O)C(F)(F)F.O=C(O)C(F)(F)F,Percent Effect,"30 µM, 30.03 µM",-14.87%
Cc1ccc(-c2nc(C(=O)N(C)CC(=O)N(C)C)cs2)c(C)c1,Percent Effect,"30.3 µM, […]",-31.91%
CCS(=O)(=O)N1CCC(NCC2CNc3cc(C)nn3C2)CC1 (stereo not drawn),Percent Effect,"30.3 µM, […]",-7.273%
CC(=O)N1CC(=O)N(c2ccsc2)CC12CCN(Cc1ccoc1)C2 (stereo not drawn),Percent Effect,"30.3 µM, […]",14.63%
CC1CN(C)CCN1C(=O)c1ccn(-c2cccc(F)c2)n1 (stereo not drawn),Percent Effect,30 µM,3.559%
CCc1nnc(CNC2CCc3nc(C(C)C)nn3C2)o1 (stereo not drawn),Percent Effect,"30.3 µM, […]",-6.024%
Cc1csc(-c2cccc(NC(=O)N3CCOCC3)c2)n1,Percent Effect,"30.3 µM, […]",24.69%
Cc1csc(NC(=O)c2ccc(NC(=O)N3CCOCC3)cc2)n1,Percent Effect,"30.3 µM, […]",69.81%
Cc1csc(-c2ccc(NC(=O)N3CCOCC3)cc2)n1,Percent Effect,"30.3 µM, […]",-0.9004%
COc1ccc2cc(CN(C)C(C)c3nc(C(C)(C)C)no3)ccc2c1 (stereo not drawn),Percent Effect,"30.3 µM, […]",20.66%
COc1ccc2cc(CN(C)C(C)c3nc(C4CC4)no3)ccc2c1 (stereo not drawn),Percent Effect,"30.3 µM, […]",57.64%
CC(c1nc(C2CC2)no1)N(C)Cc1ccc2c(c1)OCCO2 (stereo not drawn),Percent Effect,"30.3 µM, […]",14.22%
CSCc1noc(CNC(=O)c2cc(C)c(C)[nH]c2=O)n1,Percent Effect,"30.3 µM, […]",20.7%
Cc1cnc(NC2CCN(CC(=O)Nc3ccccc3)CC2)nc1C,Percent Effect,"30.3 µM, […]",18.37%
COc1ccnc(NC2CCN(CC(=O)Nc3ccccc3)CC2)n1,Percent Effect,"30.3 µM, […]",-0.8363%
O=C(CN1CCC(Nc2ncccn2)CC1)Nc1ccccc1,Percent Effect,"30.3 µM, […]",51.04%
CCc1nnc(CN(CC)C(=O)C2CC(=O)N(C3CCCC3)C2)o1 (stereo not drawn),Percent Effect,"30.3 µM, […]",-15.82%
Cc1nn(C)c(Oc2ccc(Cl)cc2)c1CN1CCC(CN)C1 (stereo not drawn),Percent Effect,"30.3 µM, […]",74.8%
Cc1nn(C)c(Oc2ccc(Cl)cc2)c1CN1CC[C@H](CO)[C@@H](O)C1,Percent Effect,"30.3 µM, […]",9.933%
Cc1nn(C)c(Oc2ccc(Cl)cc2)c1CN1CCOC(CN)C1 (stereo not drawn),Percent Effect,"30.3 µM, […]",3.142%
Cc1cccc(SC2CCN(C(=O)CCCn3cnnn3)CC2)c1,Percent Effect,"30.3 µM, […]",53.34%
Cc1cccc(SC2CCN(C(=O)CCCS(N)(=O)=O)CC2)c1,Percent Effect,"30.3 µM, […]",24.28%
CC(=O)NCCCC(=O)N1CCC(Sc2cccc(C)c2)CC1,Percent Effect,"30.3 µM, […]",42.91%
CCOCC(=O)N1CSCC1C(=O)N(C)Cc1ccco1 (stereo not drawn),Percent Effect,30 µM,13.38%
Cc1nc(N2CC[C@@H](c3ccc4ccccc4c3)[C@H](O)C2)no1,Percent Effect,"30.3 µM, […]",18.28%
CCCc1nc(N2CC[C@@H](c3ccc4c(c3)OCO4)[C@H](O)C2)no1,Percent Effect,"30.3 µM, […]",11.09%
CCCc1nc(N2CC[C@@H](c3ccc4ccccc4c3)[C@H](O)C2)no1,Percent Effect,"30.3 µM, […]",50.36%
Cc1cc(N2CCc3c(nc(C(C)C)n3C)C2)nc(N)n1,Percent Effect,"30.3 µM, […]",17.43%
Cc1nc(C)n(CC2CN(CC(=O)Nc3cccnc3)CCO2)n1 (stereo not drawn),Percent Effect,"30 µM, 30.03 µM",31.54%
Cc1nc(C)n(CC2CCCN(CC(=O)Nc3ccncc3)C2)n1 (stereo not drawn),Percent Effect,30 µM,29.85%
Cc1nc(C)n(CC2CCCCN2CC(=O)Nc2ccncc2)n1 (stereo not drawn),Percent Effect,"30 µM, 30.03 µM",-8.014%
Cc1nc(C)n(CC2CCCN2CC(=O)Nc2cccnc2)n1 (stereo not drawn),Percent Effect,"30.3 µM, […]",2.659%
Cc1nc(C)n(CC2CCCN2CC(=O)Nc2ccncc2)n1 (stereo not drawn),Percent Effect,"30.3 µM, […]",50.98%
Cc1nc(C)n(CC2CCCN(CC(=O)Nc3cccnc3)C2)n1 (stereo not drawn),Percent Effect,"30.3 µM, […]",59.36%
Cc1nc(CN(C)C2CCCN(Cc3noc(C4CC4)n3)C2)oc1C (stereo not drawn),Percent Effect,30 µM,-8.721%
